Shown is part of a subset that was picked to be rich in hits.
CBX7 inh: CBX7 inhibition, primary AlphaScreen | O95931 | AlphaScreen His6-CBX7 / biotin-H3K27me3 peptide binding; stronger effect = lower value | normalised signal (fraction of DMSO) (concentration not given with the values) | 66,000 tested, 1.1% active; in the data active = normalised signal below about 0.5
Target sequence (O95931 whole entry, looked up): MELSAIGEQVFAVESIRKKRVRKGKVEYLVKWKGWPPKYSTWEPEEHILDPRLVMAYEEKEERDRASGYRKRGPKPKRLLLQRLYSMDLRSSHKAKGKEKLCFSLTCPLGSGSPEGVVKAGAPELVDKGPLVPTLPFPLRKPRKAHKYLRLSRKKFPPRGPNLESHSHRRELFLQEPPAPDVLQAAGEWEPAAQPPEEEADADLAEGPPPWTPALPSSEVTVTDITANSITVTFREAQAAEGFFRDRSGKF
Hits are given with their value; . = inactive; ! = a repeat was not active.

SMILES | CBX7 inh
Cc1ccccc1Nc1c(-c2c[nH]c3ccccc23)nc2ccc(Br)cn12 | .
COc1cc(-c2nc(-c3cccs3)c(-c3cccs3)[nH]2)ccc1O | 0.44
COc1ccc(OC)c(-c2nc(-c3ccccc3)c(-c3ccccc3)[nH]2)c1 | 0.411
COc1ccc(C)cc1S(=O)(=O)NCCc1c(C)[nH]c2ccccc12 | .
COc1ccccc1NC(=O)CCN1CCN(CCO)CC1 | .
CCCn1cnc2cc(NCc3ccccc3OCC)ccc21 | .
Cc1ccc2[nH]c(C)c(CCNS(=O)(=O)c3ccc(F)cc3)c2c1 | 0.452
COc1ccc(-c2nc3ccc(Cl)cn3c2NC(c2ccccc2)c2ccccc2)cc1 | .
CCOc1ccc(-c2cc(C(=O)NCCN(CC)c3ccccc3)c3ccccc3n2)cc1 | .
c1cncc(-c2nc3ccccn3c2Nc2ccc3c(c2)OCCO3)c1 | .
COc1cccc(NC2c3ccccc3C(=O)N2Cc2ccccc2)c1 (stereo not given) | .
COc1ccc(N2Cc3cccc(C(=O)Nc4ccccc4OC)c3C2=O)cc1 | .
COc1ccccc1NC(=O)Nc1nnc(N2CCC(C)CC2)s1 | .
c1ccc(COc2ccc(Oc3ncnc4sc5c(c34)CCCC5)cc2)cc1 | .
CC1CCN(S(=O)(=O)c2cn(CC(=O)N3CCCCC3)c(=O)c3ccccc23)CC1 | .
CC(NC(=O)c1ccncc1)C(c1cccs1)N1CCN(c2ccc(F)cc2)CC1 (stereo not given) | .
CCCCN1C(=O)C(O)(CC(=O)c2ccc(C(C)C)cc2)c2cc(Br)ccc21 (stereo not given) | .
O=C(Nc1nc(-c2ccncc2)cs1)c1ccc(S(=O)(=O)N2CCOCC2)cc1 | .
CC(NC(=O)c1cc(-c2cccc(Cl)c2)on1)c1ccccc1 (stereo not given) | .
COc1ccc(-c2nc3ccccn3c2Nc2ccc3c(c2)OCCO3)cc1 | .
CCCNC(=O)CCCN1C(=O)CSc2ncccc21 | .
Cc1c(C(=O)NCc2ccc(F)cc2)sc2ncn(CC(=O)N3CCC(C)CC3)c(=O)c12 | .
CCOc1ccc(NC2c3ncccc3C(=O)N2Cc2ccc(F)cc2)cc1 (stereo not given) | 0.5
Nc1nc2ccccc2n1Cc1cccc2nonc12 | .
C1=CC2=C(CO1)OCc1c2[nH]c2ccc3ccccc3c12 | 0.433
SMILES | CBX7 inh
CCc1nnc(NC(=O)c2ccc(S(=O)(=O)N3CCCc4ccccc43)cc2)o1 | 0.0473
CCC(C)NC(=O)c1ccc(NC2=NC3CS(=O)(=O)CC3S2)cc1 (stereo not given) | .
COc1ccc(-n2cnc3cc(NCc4ccccc4OC)ccc32)cc1 | 0.31
CCN1CCCc2cc(CN(CCN3CCOCC3)C(=O)Nc3ccc(C)c(C)c3)ccc21 | 0.22
Cc1cccc2nc(-c3c(F)cccc3Cl)c(Nc3ccc4c(c3)OCO4)n12 | .
COc1ccc(-c2[nH]ncc2-c2ccc(Br)cc2)c(O)c1 | .
Cc1nc(N)sc1-c1csc(Nc2ncccn2)n1 | .
O=C(Nc1c(Cl)cccc1Cl)c1cccnc1Oc1ccc(Cl)cc1 | .
CCS(=O)(=O)NC(C)C(c1cccs1)N1CCN(c2ccc(OC)cc2)CC1 (stereo not given) | .
Cc1ccn2c(NC(=O)c3ccc(F)cc3)c(-c3ccccc3)nc2c1 | .
Cc1ccccc1OCc1nc(C#N)c(N2CCN(c3ccccc3)CC2)o1 | 0.42
COc1ccc(-c2csc(Nc3ncccn3)n2)cc1 | .
Fc1ccc(-c2csc(Nc3ccc4c(c3)OCO4)n2)cc1 | 0.38!
CC(C)(C)n1cnc2cc(NCc3ccncc3)ccc21 | .
O=C(Nc1ccc2oc(-c3ccncc3)nc2c1)c1ccc(-c2ccc(F)cc2)o1 | 0.405
O=C(Nc1ccc2oc(-c3ccncc3)nc2c1)c1ccc(-c2ccc(Cl)cc2)o1 | .
CCc1nnc(NC(=O)c2ccc(S(=O)(=O)N3CC(C)CC(C)C3)cc2)o1 (stereo not given) | .
CCN(CC)S(=O)(=O)c1ccc(C(=O)Nc2nnc(COC)o2)cc1 | 0.0237
COc1cccc(Nc2nc(-c3ccccc3F)nc3ccccc23)c1 | 0.331
COc1ccccc1OCc1nc2ccccc2n1Cc1ccccc1 | .
CCOc1ccc(Nc2nc(-c3c(C)nc4ncccn34)cs2)cc1 | .
CCCCCn1c(=O)[nH]c2cc(C(=O)NCc3ccccn3)ccc2c1=O | 0.106
CCCCc1nc2ccccc2c(NC(=O)CN2CCN(C(=O)c3ccco3)CC2)c1CCC | .
CCCCN(CCCC)C(=O)c1oc2ccc(S(=O)(=O)N3CCCCCC3)cc2c1C | .
COCCNC(=O)CCc1nc(-c2ccccc2F)no1 | .
SMILES | CBX7 inh
c1ccc2c(-c3nc(-c4ccncc4)no3)cc(-c3ccncc3)nc2c1 | .
C=CCc1cc(C)ccc1OCC(O)CN1CCN(c2ccccc2)CC1 (stereo not given) | 0.38
COC(=O)c1c[nH]n2c(NCCc3ccccc3)c(-c3ccc(C)cc3)nc12 | .
CCOC(=O)c1ccc(NC2c3ccccc3C(=O)N2Cc2ccccc2)cc1 (stereo not given) | .
O=C(NC1CCCCC1)c1nnc(Cc2ccc(Cl)cc2)o1 | .
COc1ccc(OC)c(NC(=O)c2c(NCc3cccnc3)sc3c2CCCC3)c1 | .
c1ccc(Cc2ccc(Oc3ncnc4sc5c(c34)CCCC5)cc2)cc1 | .
Cc1ccc2nc(-c3ccncc3)c(Nc3ccc4c(c3)OCO4)n2c1 | .
COc1ccccc1OCc1nc(C#N)c(N2CCN(c3ccccc3)CC2)o1 | .
Cc1ccn2c(NC(=O)c3ccc(C)c(C)c3)c(-c3ccc(F)cc3)nc2c1 | .
COc1ccc(S(=O)(=O)Nc2ccccc2Cl)c2cccnc12 | .
COc1ccc(Nc2cc(C(=O)N3CCCC3)c3ccccc3n2)cc1 | .
Cc1ccn2c(NC(=O)c3ccc(F)cc3)c(-c3ccc(F)cc3)nc2c1 | .
COc1ccc(CN2C(=O)c3ccccc3C2C(=O)NCCc2ccc(OC)c(OC)c2)c(OC)c1 (stereo not given) | .
Cc1ccc2c(c1)N(C(C)C(=O)NCc1ccccc1Cl)C(=O)CO2 (stereo not given) | .
O=C(CCc1cn(Cc2ccccc2)c2ccccc12)NCCc1ccc(Cl)cc1 | .
Cc1onc(-c2ccccc2Cl)c1C(=O)Nc1ccc(C(C)(C)C)cc1 | .
COc1ccc(CNCCC(c2ccccc2)c2ccc3c(c2)OCO3)cc1 (stereo not given) | .
COc1ccc(Cn2c(CCC(=O)NCc3ccc(C)cc3)nc3cccnc32)cc1 | .
COc1ccc(CNc2ccc3c(c2)nc(C)n3Cc2ccccc2)cc1 | 0.35
O=C(Nc1cccc(F)c1)C1CCN(S(=O)(=O)c2ccccc2)CC1 | .
COc1ccc(-c2cc3cc(OC)c(OC)cc3c(Cc3ccc(OC)c(OC)c3)n2)cc1 | .
COc1ccc(Nc2cc(C(=O)NCCCSC3CCCCC3)c3ccccc3n2)cc1OC | .
COc1ccc(-c2nc(-c3ccccc3)c(-c3ccc(Sc4ccccc4)cc3)[nH]2)cc1OC | .
COc1ccc(-c2cc3ccccc3n2CC(O)CN2CCCCC2)cc1 (stereo not given) | .
O=C(NCc1ccc(F)cc1)C1CC(=O)N(C2CCCCCC2)C1 (stereo not given) | .
O=C(C1CC1)N1CCc2cc(S(=O)(=O)Nc3ccc(Cl)cc3F)ccc21 | .

Screens deposited in PubChem BioAssay by Bradner/Qi Labs at DFCI.
